Screen size: about 5,500 compounds; about 2,000 (36%) were called active. About 18% were inconclusive and are not listed. No stated cut-off is given here; in the data, active means normalized growth mostly below about 0.91 (no sharp cut-off); inconclusive means no clear call, values can overlap the other calls; inactive means mostly above about 0.92. The list shows a part of the results.
Assay: chemical genetic growth profiling, strain panel (AID 1159580);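 further: tested at 20 µM; growth read once vehicle control cultures reached saturation at 30 °C; 1 = growth at the plate median or of vehicle wells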
Details: growth OD

Measured: normalized growth

CON
inactive: S. cerevisiae deletion strains, locus YJR075W, strain HOC1, stronger effect = lower value 1.02 | S. cerevisiae deletion strains, locus YKL009W, strain mrt4, stronger effect = lower value 0.978 | S. cerevisiae deletion strains, locus YKL068W, stronger effect = lower value 0.992 | S. cerevisiae deletion strains, locus YKL085W, strain MDH1 (second series), stronger effect = lower value 1.04 | S. cerevisiae deletion strains, locus YKL085W, strain MDH1, stronger effect = lower value 1.04 | S. cerevisiae deletion strains, locus YKL160W, strain elf1, stronger effect = lower value 1.06 | S. cerevisiae deletion strains, locus YKL190W, strain CNB1, stronger effect = lower value 1 | S. cerevisiae deletion strains, locus YKR001C, strain vps1, stronger effect = lower value 0.989 | S. cerevisiae deletion strains, locus YKR026C, strain gcn3, stronger effect = lower value 0.993 | S. cerevisiae deletion strains, locus YKR091W, strain srl3, stronger effect = lower value 0.998 | S. cerevisiae deletion strains, locus YLL001W, strain dnm1, stronger effect = lower value 1 | S. cerevisiae deletion strains, locus YLL026W, stronger effect = lower value 1.01 | S. cerevisiae deletion strains, locus YLL041C, strain sdh2, stronger effect = lower value 0.988 | S. cerevisiae deletion strains, locus YLR027C, strain aat2, stronger effect = lower value 1.01 | S. cerevisiae deletion strains, locus YLR039C, strain RIC1, stronger effect = lower value 1.01 | S. cerevisiae deletion strains, locus YLR058C, strain SHM2, stronger effect = lower value 1.01 | S. cerevisiae deletion strains, locus YLR102C, strain apc9, stronger effect = lower value 0.989 | S. cerevisiae deletion strains, locus YLR113W, strain HOG1, stronger effect = lower value 0.988 | S. cerevisiae deletion strains, locus YLR221C, strain rsa3, stronger effect = lower value 0.984 | S. cerevisiae deletion strains, locus YLR258W, strain gsy2, stronger effect = lower value 1.01 | S. cerevisiae deletion strains, locus YLR262C, strain YPT6 (second series), stronger effect = lower value 0.999 | S. cerevisiae deletion strains, locus YLR262C, strain YPT6, stronger effect = lower value 1.01 | S. cerevisiae deletion strains, locus YLR268W, strain sec22, stronger effect = lower value 0.995 | S. cerevisiae deletion strains, locus YLR320W, strain mms22, stronger effect = lower value 1.02 | S. cerevisiae deletion strains, locus YLR330W, strain CHS5, stronger effect = lower value 1.01 | S. cerevisiae deletion strains, locus YLR342W, strain FKS1 (second series), stronger effect = lower value 0.999 | S. cerevisiae deletion strains, locus YLR342W, strain FKS1, stronger effect = lower value 1.01 | S. cerevisiae deletion strains, locus YLR357W, strain rsc2, stronger effect = lower value 0.97 | S. cerevisiae deletion strains, locus YLR370C, strain arc18, stronger effect = lower value 1.04 | S. cerevisiae deletion strains, locus YLR371W, strain rom2, stronger effect = lower value 0.99 | S. cerevisiae deletion strains, locus YLR384C, strain iki3, stronger effect = lower value 1.01 | S. cerevisiae deletion strains, locus YLR418C, strain cdc73, stronger effect = lower value 1.03 | S. cerevisiae deletion strains, locus YML016C, strain PPZ1, stronger effect = lower value 1 | S. cerevisiae deletion strains, locus YML032C, strain rad52, stronger effect = lower value 1.01 | S. cerevisiae deletion strains, locus YML120C, strain ndi1, stronger effect = lower value 1 | S. cerevisiae deletion strains, locus YML124C, strain tub3, stronger effect = lower value 0.987 | S. cerevisiae deletion strains, locus YMR058W, strain fet3, stronger effect = lower value 0.998 | S. cerevisiae deletion strains, locus YMR078C, strain ctf18, stronger effect = lower value 0.99 | S. cerevisiae deletion strains, locus YMR125W, strain sto1, stronger effect = lower value 0.987 | S. cerevisiae deletion strains, locus YMR129W, stronger effect = lower value 1.02 | S. cerevisiae deletion strains, locus YMR205C, strain PFK2, stronger effect = lower value 1 | S. cerevisiae deletion strains, locus YMR223W, strain ubp8, stronger effect = lower value 0.993 | S. cerevisiae deletion strains, locus YMR231W, strain pep5, stronger effect = lower value 0.996 | S. cerevisiae deletion strains, locus YMR263W, strain SAP30, stronger effect = lower value 1 | S. cerevisiae deletion strains, locus YMR307W, strain GAS1, stronger effect = lower value 1.09 | S. cerevisiae deletion strains, locus YNL067W, strain RPL9B, stronger effect = lower value 1.03 | S. cerevisiae deletion strains, locus YNL071W, strain lat1, stronger effect = lower value 0.985 | S. cerevisiae deletion strains, locus YNL153C, strain GIM3, stronger effect = lower value 1.04 | S. cerevisiae deletion strains, locus YNL183C, strain NPR1, stronger effect = lower value 0.927 | S. cerevisiae deletion strains, locus YNL209W, strain ssb2, stronger effect = lower value 1.01 | S. cerevisiae deletion strains, locus YNL233W, strain BNI4, stronger effect = lower value 1.04 | S. cerevisiae deletion strains, locus YNL248C, strain rpa49, stronger effect = lower value 1.02 | S. cerevisiae deletion strains, locus YNL250W, strain rad50, stronger effect = lower value 0.99 | S. cerevisiae deletion strains, locus YNL271C, strain bni1, stronger effect = lower value 0.986 | S. cerevisiae deletion strains, locus YNL298W, strain CLA4, stronger effect = lower value 0.981 | S. cerevisiae deletion strains, locus YNL307C, strain MCK1, stronger effect = lower value 0.993 | S. cerevisiae deletion strains, locus YNL322C, strain KRE1 (second series), stronger effect = lower value 1.01 | S. cerevisiae deletion strains, locus YNR049C, strain mso1, stronger effect = lower value 1 | S. cerevisiae deletion strains, locus YNR052C, strain pop2, stronger effect = lower value 0.978 | S. cerevisiae deletion strains, locus YOL006C, strain TOP1, stronger effect = lower value 1.08 | S. cerevisiae deletion strains, locus YOL012C, strain htz1 1.2 | S. cerevisiae deletion strains, locus YOL147C, strain pex11, stronger effect = lower value 0.998 | S. cerevisiae deletion strains, locus YOR001W, strain rrp6, stronger effect = lower value 0.968 | S. cerevisiae deletion strains, locus YOR061W, strain CKA2, stronger effect = lower value 1 | S. cerevisiae deletion strains, locus YOR069W, strain VPS5, stronger effect = lower value 0.993 | S. cerevisiae deletion strains, locus YOR070C, strain gyp1, stronger effect = lower value 1.02 | S. cerevisiae deletion strains, locus YOR080W, strain dia2, stronger effect = lower value 0.996 | S. cerevisiae deletion strains, locus YOR083W, strain WHI5, stronger effect = lower value 1.03 | S. cerevisiae deletion strains, locus YOR106W, strain vam3, stronger effect = lower value 1.02 | S. cerevisiae deletion strains, locus YOR136W, strain idh2, stronger effect = lower value 0.98 | S. cerevisiae deletion strains, locus YOR144C, strain elg1, stronger effect = lower value 0.995 | S. cerevisiae deletion strains, locus YOR184W, strain ser1, stronger effect = lower value 0.958 | S. cerevisiae deletion strains, locus YOR231W, strain MKK1, stronger effect = lower value 1.04 | S. cerevisiae deletion strains, locus YOR265W, strain rbl2, stronger effect = lower value 1.01 | S. cerevisiae deletion strains, locus YOR270C, strain vph1, stronger effect = lower value 1.04 | S. cerevisiae deletion strains, locus YOR290C, strain snf2, stronger effect = lower value 1.07 | S. cerevisiae deletion strains, locus YOR316C, strain cot1, stronger effect = lower value 0.983 | S. cerevisiae deletion strains, locus YPL051W, strain arl3, stronger effect = lower value 1.04 | S. cerevisiae deletion strains, locus YPL055C, strain LGE1, stronger effect = lower value 1.09 | S. cerevisiae deletion strains, locus YPL078C, strain atp4, stronger effect = lower value 1.04 | S. cerevisiae deletion strains, locus YPL106C, strain sse1, stronger effect = lower value 1.01 | S. cerevisiae deletion strains, locus YPL240C, strain hsp82, stronger effect = lower value 1 | S. cerevisiae deletion strains, locus YPL256C, strain CLN2, stronger effect = lower value 0.993 | S. cerevisiae deletion strains, locus YPR119W, strain clb2, stronger effect = lower value 0.99 | S. cerevisiae deletion strains, locus YPR141C, strain kar3, stronger effect = lower value 0.989 | S. cerevisiae deletion strains, locus YPR163C, strain tif3, stronger effect = lower value 0.991 | S. cerevisiae deletion strains, locus YPR167C, strain met16, stronger effect = lower value 0.984 | S. cerevisiae deletion strains, strain wtn01, stronger effect = lower value 0.978 | S. cerevisiae strains, strain wild type, stronger effect = lower value 0.997

Source: PubChem BioAssay AID1159580 (chemical genetic matrix, 2015)
